AHR act: activates the human aryl hydrocarbon receptor; AHR-responsive luciferase reporter cells, luminescence; activation, % at 5 µM; hit rate 2.5% among 320,000; AID 2796; in the data active = activation above about 47%;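 also: 0% = vehicle wells and 100% = reference agonist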
A3G deaminase: inhibitors of human APOBEC3G DNA deaminase | recombinant A3G, ssDNA deamination FAM/TAMRA fluorescence | Q9HC16 | hit rate 0.28% among 330,000 | inhibition, % at 20 µM | AID 493012;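 active = inhibition of at least 40% at 20 µM, with no more than 30% in the related APOBEC3A deaminase screen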;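 also: plate controls were DMSO wells with A3G for no effect and wells lacking A3G enzyme for full effect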
Target sequence (Q9HC16 whole entry, looked up): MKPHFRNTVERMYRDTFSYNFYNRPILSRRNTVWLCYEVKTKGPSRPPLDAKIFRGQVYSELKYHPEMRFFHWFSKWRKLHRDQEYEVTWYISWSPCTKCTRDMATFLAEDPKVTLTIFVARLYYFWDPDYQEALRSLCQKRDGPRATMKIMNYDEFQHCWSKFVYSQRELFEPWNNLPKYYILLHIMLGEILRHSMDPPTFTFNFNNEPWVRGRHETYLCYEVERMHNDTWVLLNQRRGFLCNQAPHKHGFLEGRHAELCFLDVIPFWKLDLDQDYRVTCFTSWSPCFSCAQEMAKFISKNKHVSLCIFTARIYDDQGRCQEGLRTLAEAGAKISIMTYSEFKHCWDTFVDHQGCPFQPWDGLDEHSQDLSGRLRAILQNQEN
NTR1 agonist: NTR1 (human) agonism; P30989; NTR1-U2OS beta-arrestin-GFP spot imaging, agonist mode; activation, % at 20 µM; hit rate 0.17% among 330,000; AID 493036;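 active = activation at or above 40% of the spot to cytoplasm intensity ratio, with at least 20 cells analyzed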;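 also: 0% = DMSO without peptide and 100% = 100 nM NTR1 peptide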
APOBEC3A inh: blocks human APOBEC3A ssDNA deamination | P31941 | recombinant A3A, FAM/TAMRA ssDNA deamination fluorescence | inhibition, % at 20 µM | hit rate 0.41% among 330,000;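 active = at least 40% inhibition at 20 µM here, with at most 30% in a related deaminase screen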;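 also: plate controls were A3A with DMSO for no effect and wells lacking A3A enzyme for full effect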
Target sequence (P31941 whole entry, looked up): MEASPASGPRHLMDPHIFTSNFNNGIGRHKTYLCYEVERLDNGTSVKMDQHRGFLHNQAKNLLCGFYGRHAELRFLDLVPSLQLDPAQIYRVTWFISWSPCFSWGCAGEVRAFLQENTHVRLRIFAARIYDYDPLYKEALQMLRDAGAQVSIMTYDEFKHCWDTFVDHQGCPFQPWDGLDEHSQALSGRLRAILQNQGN
* hit, by the source's call. Compounds with a hit are over-represented: about 3.2% of the library has one in this group of screens.

Results for O=C(CN1C(=O)NC2(CCCCC2)C1=O)Nc1ccc2[nH]c(=O)[nH]c2c1 ?
AHR act: 0.6; A3G deaminase: -2.1; NTR1 agonist: -2.7; APOBEC3A inh: -2.3

Results for CN(C)S(=O)(=O)c1cccc(NC(=S)NNC(=O)c2cc3ccccc3cc2O)c1 ?
AHR act: -5.0; A3G deaminase: -6.6; NTR1 agonist: 0.5; APOBEC3A inh: -5.0

Results for Cc1ccc(S(=O)(=O)Nc2ccc(-c3cn4ccc(C)cc4n3)cc2)cc1 ?
AHR act: 40.1; A3G deaminase: -1.0; NTR1 agonist: -1.5; APOBEC3A inh: -2.1

What do the screens show for `Cc1ccccc1Cn1cc(NC(=O)c2cc(C3CC3)on2)cn1`?
AHR act: 74.2*; A3G deaminase: -5.5; NTR1 agonist: 7.4; APOBEC3A inh: 2.4

How did Fc1cccc(Nc2nc3ccccc3n3nnnc23)c1 do in these assays?
AHR act: 46.7; A3G deaminase: -8.2; NTR1 agonist: 1.8; APOBEC3A inh: -5.3

What do the screens show for `NC(=O)C1CCN(C(=O)/C(=C/c2ccccc2)NC(=O)c2ccccc2)CC1`?
A3G deaminase: -3.3; NTR1 agonist: 0.4; APOBEC3A inh: 2.1

How did Cc1cc2nc3n(c2cc1C)CCCN3 do in these assays?
AHR act: 72.5*; A3G deaminase: 0.0; NTR1 agonist: -0.6; APOBEC3A inh: -6.4

What do the screens show for `Cc1nn(-c2cccc(Cl)c2)c(Cl)c1/C=N/NC(=O)c1cccnc1`?
AHR act: 77.8*; A3G deaminase: -8.5; NTR1 agonist: -0.2; APOBEC3A inh: -1.6

Results for CSc1ccc(/C=N/NC(=O)CNc2ccc3ccccc3c2)cc1 ?
AHR act: 67.5*; A3G deaminase: -3.6; NTR1 agonist: 4.2; APOBEC3A inh: -1.0

Results for CC1C(=O)C(C)C(c2cc(Cl)ccc2O)NC1c1cc(Cl)ccc1O (stereo not drawn) ?
AHR act: 2.5; A3G deaminase: -8.0; NTR1 agonist: 60.0*; APOBEC3A inh: -2.8

Results for Cc1ccccc1C(=O)N1CCC(C(=O)OCc2ccccn2)CC1 ?
AHR act: -0.2; A3G deaminase: -7.8; NTR1 agonist: 0.9; APOBEC3A inh: -3.1

Results for O=C1CCC(C(=O)N2CCCCCC2)CN1CCc1ccc(Cl)cc1 (stereo not drawn) ?
AHR act: 4.4; A3G deaminase: -5.1; NTR1 agonist: 0.2; APOBEC3A inh: -5.8

Results for C=CCNc1nc(NCc2ccccc2)c(C#N)c2c1CN(C)CC2 ?
AHR act: 53.6*; A3G deaminase: -2.9; NTR1 agonist: 2.2; APOBEC3A inh: -3.0

What do the screens show for `CCCCN(C(=O)NC(=O)Nc1ccccc1OC)S(C)(=O)=O`?
AHR act: 58.1*; A3G deaminase: -4.2; NTR1 agonist: 0.1; APOBEC3A inh: -3.6

What do the screens show for `COc1ccc(NC(=O)Nc2nnc(-c3ccccc3SCc3ccccc3)s2)cc1`?
AHR act: 51.1*; A3G deaminase: -5.8; NTR1 agonist: 1.2; APOBEC3A inh: 4.3

Results for C/C(=N\NC(=O)COc1ccc(C(C)(C)C)cc1)c1ccc(-n2ccnc2)cc1 ?
AHR act: 72.9*; A3G deaminase: 0.4; NTR1 agonist: 3.9; APOBEC3A inh: 0.2

Results for COc1cc(-c2nc3ccccc3s2)ccc1O ?
AHR act: 47.5*; A3G deaminase: 4.7; NTR1 agonist: 1.7; APOBEC3A inh: 1.8

Results for Cc1ccc(O)c(N=CC2=C(O)c3ccccc3C2=O)c1 ?
AHR act: 78.4*; A3G deaminase: 0.4; NTR1 agonist: 3.0; APOBEC3A inh: -0.2

Results for CC(=O)c1c(C)[nH]c(C(=O)Nc2ccc(Cl)c(S(=O)(=O)N3CCOCC3)c2)c1C ?
AHR act: 48.7*; A3G deaminase: -5.0; NTR1 agonist: 5.4; APOBEC3A inh: 0.0

What do the screens show for `CC(=O)Nc1nnc(-c2ccc3c(c2)CCCC3)o1`?
AHR act: 58.7*; A3G deaminase: -6.0; NTR1 agonist: -0.7; APOBEC3A inh: -1.3

What do the screens show for `Cc1ccc(C2=NCCn3nc4cc(C(F)(F)F)ccc4c32)cc1`?
AHR act: 33.6; A3G deaminase: -7.3; NTR1 agonist: 4.0; APOBEC3A inh: -1.3

How did Cc1cc(Cl)ccc1OCCCC(=O)OCC(=O)Nc1cccc(S(N)(=O)=O)c1 do in these assays?
AHR act: 1.4; A3G deaminase: -6.6; NTR1 agonist: 0.4; APOBEC3A inh: -0.9

What do the screens show for `CC(=O)Nc1ccc(NC(=O)[C@H](C)NC(=O)c2ccco2)cc1`?
AHR act: 0.3; A3G deaminase: -0.7; NTR1 agonist: -0.4; APOBEC3A inh: 3.6

What do the screens show for `O=C(Cn1ncc(Cl)c(Cl)c1=O)Nc1ccc2c(c1)OCO2`?
AHR act: 1.1; A3G deaminase: 10.1; NTR1 agonist: 9.5; APOBEC3A inh: 7.6

How did COc1ccc(C)cc1NC(=O)c1nn(C)cc1Br do in these assays?
AHR act: 60.0*; A3G deaminase: 5.5; NTR1 agonist: 1.1; APOBEC3A inh: -7.3

What do the screens show for `Cc1cccc(-n2ncc3c2CCCC3NC(=O)CCN2Cc3ccccc3C2=O)c1C` (stereo not drawn)?
AHR act: -1.1; A3G deaminase: -6.3; NTR1 agonist: -0.6; APOBEC3A inh: 3.5

How did COc1ccc(COC(=O)c2ccc(Br)c(S(=O)(=O)N3CCOCC3)c2)cc1F do in these assays?
AHR act: -4.7; A3G deaminase: -8.9; NTR1 agonist: 1.8; APOBEC3A inh: -1.2

Results for COc1ccc2c(-c3cccnc3)cc(=O)[nH]c2c1 ?
AHR act: 77.5*; A3G deaminase: 0.5; NTR1 agonist: -1.6; APOBEC3A inh: 3.4

How did COc1ccc(CCNC(=O)c2[nH]c(C)c(C(C)=O)c2C)cc1OC do in these assays?
AHR act: 74.2*; A3G deaminase: -0.4; NTR1 agonist: 14.8; APOBEC3A inh: -0.9

What do the screens show for `CC(=O)Nc1ccc(O)c(-c2nc3ccccc3s2)c1`?
AHR act: 71.5*; A3G deaminase: -3.3; NTR1 agonist: 2.0; APOBEC3A inh: 2.5

Results for Cn1c(=O)c(C(=O)Nc2ncccc2O)c(O)c2ccccc21 ?
AHR act: 76.5*; A3G deaminase: -4.0; NTR1 agonist: -0.9; APOBEC3A inh: -0.4

Results for Cc1ccc(NC(=O)CSc2ccc3nnc(-c4cccnc4)n3n2)cc1 ?
AHR act: 63.1*; A3G deaminase: -9.4; NTR1 agonist: 0.2; APOBEC3A inh: 0.9

How did OCc1cc(Br)ccc1OCc1nc2ccccc2s1 do in these assays?
AHR act: 48.0*; A3G deaminase: -4.8; NTR1 agonist: 1.8; APOBEC3A inh: 1.8

What do the screens show for `COc1ccc(-c2cc3c(=O)n(CC(=O)N4CCCCC4)ncn3n2)cc1`?
AHR act: -1.0; A3G deaminase: -9.6; NTR1 agonist: 1.1; APOBEC3A inh: -3.7

Results for Cc1ccc(/C=N/NC(=O)c2cccnc2)o1 ?
AHR act: 72.3*; A3G deaminase: -7.8; NTR1 agonist: -1.9; APOBEC3A inh: -0.5

Results for Nc1ccccc1-n1cccc1 ?
AHR act: 55.7*; A3G deaminase: 1.5; NTR1 agonist: 1.0; APOBEC3A inh: 3.1

What do the screens show for `O=[N+]([O-])C1C(c2ccccc2)=NOC1c1ccccc1O` (stereo not drawn)?
AHR act: 6.3; A3G deaminase: 2.8; NTR1 agonist: 0.0; APOBEC3A inh: 1.6

How did COc1ccc(Cl)cc1NC(=O)C/C(C)=N/NC(=O)CC#N do in these assays?
AHR act: 71.9*; A3G deaminase: -2.6; NTR1 agonist: -2.0; APOBEC3A inh: -1.6
